From PubChem BioAssay AID624442 (Broad Institute, 2012)
The source made the active and inactive calls.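 The calls were made as follows: active = activation curve reaches 40% at a concentration no higher than the top valid dose tested; inactive = signal falling instead of rising, plus the rest.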

Assay: reactive oxygen species induction in U2OS, dose response, U2OS cells, fluorescence, dry powder, set 2 (AID 624442)
Details: U2OS ROS induction, H2DCF-DA fluorescence, active compounds read high; at 38 µM unless noted

Max activation, inactive:
Cc1ccccc1CSc1nsc(N)n1 27.9% [at 19.5 µM], Cc1ccccc1CSc1n[nH]c(N)n1 25.1% [at 1.2 µM], Cc1cccc(CSc2nsc(N)n2)c1 24.3% [at 19.5 µM], Nc1nc(SCc2ccc(F)cc2)ns1 15.9% [at 1.2 µM], Nc1nc(SCc2ccccc2)ns1 14.6% [at 5 µM], O=C(Nc1nc(SCc2ccccc2)ns1)C1CC=CCC1 (configuration not stated) 65.2%, Nc1nc(SCc2ccc(Cl)cc2Cl)ns1 32.3% [at 0.3 µM], Nc1nc(S(=O)(=O)Cc2ccccc2)ns1 18.5% [at 0.6 µM], O=C(Nc1nc(SCc2ccccc2)ns1)C1CCC1 30.8%, Nc1nc(SCc2ccccc2Cl)ns1 17.6% [at 5 µM], O=C(Nc1ccccc1)Nc1nc(SCc2ccccc2)ns1 11.1%, Cc1ccccc1CSc1nnc(N)s1 16.2% [at 19.5 µM]
